# An excerpt weighted towards active compounds, which were near 1.6% of everything screened.
# KCNQ2 pot: enhances the rat KCNQ2 potassium channel | CHO-K1 KCNQ2, FluxOR thallium flux fluorescence; stronger effect = higher value | B-score at 10 µM | actives 0.54% (n = 310,000) | AID 2239;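 active = fluorescence ratio B-score at least 3 SD of library B-scores, with initial fluorescence B-score within 3 of them, cut at about 5.3 in these data; same plate scores as AID 2156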;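 also: B-score of peak minus minimum over baseline fluorescence ratio after K+ and Tl+ stimulus; positive B-score means potentiation of KCNQ2 with more thallium influx and brighter signal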
# KCNQ2 inh: KCNQ2 (rat) channel inhibition. CHO-K1 KCNQ2, FluxOR thallium flux, 20 min; stronger effect = lower value. actives 1.1% (n = 310,000). O88943. B-score at 10 µM;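 active = fluorescence ratio B-score at most minus 3 library SDs, with starting brightness B-score within 2 library SDs, cut at about -5.5 in these data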
# Kir21 confirm: confirmation of mouse Kir2.1 potassium channel inhibitors; shares compounds with KCNQ2 pot; Kir2.1-expressing cells, FluxOR thallium flux fluorescence; stronger effect = lower value; Tl flux remaining, % of negative control (stronger effect = lower value), % at 10 µM; actives 41% (n = 2,300); AID 2032;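 active = Primary-screen hit whose thallium flux fell at least 3 control SD below untreated wells in both duplicates, with normal baseline fluorescence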;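 also: 0% = blank wells without stimulus and 100% = stimulated no-compound controls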
# Target sequence (P35561 whole entry, looked up): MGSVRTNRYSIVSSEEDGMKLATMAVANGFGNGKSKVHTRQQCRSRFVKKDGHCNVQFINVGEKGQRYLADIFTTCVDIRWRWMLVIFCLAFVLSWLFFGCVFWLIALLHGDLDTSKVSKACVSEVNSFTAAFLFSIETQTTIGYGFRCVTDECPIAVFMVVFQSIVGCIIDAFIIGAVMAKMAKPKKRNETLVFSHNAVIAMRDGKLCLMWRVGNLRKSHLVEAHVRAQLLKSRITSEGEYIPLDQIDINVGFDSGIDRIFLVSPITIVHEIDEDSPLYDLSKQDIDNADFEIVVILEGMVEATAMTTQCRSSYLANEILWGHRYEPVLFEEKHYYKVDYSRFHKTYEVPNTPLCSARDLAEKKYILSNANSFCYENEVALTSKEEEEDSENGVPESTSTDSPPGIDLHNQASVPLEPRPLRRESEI
# HEK293 Tl flux: alters thallium flux in parental HEK293 cells, Kir2.1 counter-screen; FluxOR signal as % of negative control (100 = no effect), % at 10 µM; shares compounds with KCNQ2 pot; actives 19% (n = 2,300); FluxOR thallium flux fluorescence; 0% = unstimulated blank wells;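 active = dye signal at least 3 control SD above or below untreated wells in both duplicates, raw fluorescence within 3, either direction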;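 also: percent is based on the flux ratio of peak minus minimum fluorescence over baseline F0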
# CHO-K1 Tl ctr: parental CHO-K1 activity in KCNQ2 potentiator counter-screen; shares compounds with KCNQ2 pot; parental CHO-K1 cells, FluxOR thallium flux fluorescence; zero = vehicle mean+3SD, 100% = vehicle-minus-blank window; activity increase over 3SD of controls, % at 10 µM; actives 43% (n = 1,200); AID 2282;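 active = signal rise of at least 3 SD above the untreated control mean, in both duplicate wells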;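 also: counter screen of KCNQ2 potentiator hits so any rise reflects channel-independent effects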
# KCNQ1 sel pot: selectivity of KCNQ2 potentiators: effect on human KCNQ1. shares compounds with KCNQ2 pot. CHO KCNQ1 stable, FluxOR thallium flux fluorescence; beyond 3SD, as % of vehicle-control signal. activation over 3SD threshold, % at 10 µM. actives 28% (n = 1,200). AID 2283;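 active = fluorescence ratio rise of at least 3 SD of vehicle wells above their mean, in both replicate wells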;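 also: 0% = vehicle mean plus 3 SD and 100% = vehicle minus unstimulated blank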
# KCNQ2 pot conf: confirmation of rat KCNQ2 potassium channel potentiators. shares compounds with KCNQ2 pot. CHO-KCNQ2 cells, FluxOR thallium flux fluorescence. potentiation, less the hit threshold, % at 10 µM. actives 68% (n = 1,200). AID 2287;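 active = fluorescence ratio rising 3 SD or more over the vehicle control mean in both replicates, plus primary screen hit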;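 also: peak minus minimum thallium fluorescence divided by baseline after K/Tl stimulus; 0% = vehicle mean plus 3 SD and 100% = vehicle minus unstimulated blank difference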
# Kir2-1 sel: selectivity of KCNQ2 potentiators: effect on mouse Kir2.1; shares compounds with KCNQ2 pot; HEK293 Kir2.1, FluxOR thallium flux fluorescence; activity over 3SD threshold, % at 10 µM; actives 2% (n = 1,200);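 active = fluorescence ratio rise of at least 3 SD above the vehicle-control mean, seen in both replicates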;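 also: 0% = vehicle mean plus 3 SD and 100% = vehicle minus no-stimulus blank window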
# KCNQ2 W236L pot: KCNQ2 potentiators acting on retigabine-insensitive rat KCNQ2 W236L mutant | shares compounds with KCNQ2 pot | CHO KCNQ2-W236L, automated patch clamp current | current increase over 3SD of negative controls (%), stronger effect = higher value, % at 25 µM | actives 10% (n = 940) | AID 2558;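 active = current increase at least 3 SD of the untreated controls above them in both duplicate recordings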
# * hit, by the source's call; i = inactive; nt = no result given.
SMILES,KCNQ2 pot,KCNQ2 inh,Kir21 confirm,HEK293 Tl flux,others
O=C(c1ccccc1)c1ccc(OCC(O)CNCc2cccc(Cl)c2)cc1 (configuration not stated),nt,i,47.5%*,i,
CCN1CCc2c(C#N)c(N3CCCCC3)nc(N3CCOCC3)c2C1,nt,i,nt,nt,
CC(C)(C)CN1CCC(n2nccc2NC(=O)c2ccccc2Cl)CC1,0.78,i,nt,nt,
CCCCNc1nc(=S)n(-c2ccccc2)c(C)c1C(C)=O,0.72,i,nt,nt,
Fc1cccc2sc(Nc3nc4c(F)cccc4s3)nc12,1.28,i,i,i,
O=[N+]([O-])c1c(Nc2cccc(O)c2)cc(Cl)c2nonc12,-15.8,-15.8*,i,i,
COc1cc(CN2CCCCC2C(=O)Nc2ccc(Oc3ccccc3)nc2)ccc1O (configuration not stated),nt,i,nt,nt,
C/C(N)=C(/C#N)C(=O)CSc1nc2ccccc2c(=O)n1Cc1ccc(F)cc1,5.49*,i,i,167.0%*,CHO-K1 Tl ctr=-8.5;KCNQ1 sel pot=16.2*;KCNQ2 pot conf=3.4*;Kir2-1 sel=-37.3;KCNQ2 W236L pot=i
CN(C)/C=C/C(=O)c1ccc([N+](=O)[O-])c(CS(=O)(=O)c2ccc(Cl)cc2)c1,nt,i,nt,nt,
Cc1cccc(C(=O)N[C@H](C(=O)OCC(=O)NC2CCS(=O)(=O)C2)C(C)C)c1 (some centres not stated),nt,i,nt,nt,
CSc1cccc(NC(=O)CCNS(=O)(=O)c2ccc3[nH]c(=O)oc3c2)c1,nt,i,nt,nt,
CCOC(=O)/C(C(=Nc1ccccc1)Nc1ccccc1)=C(\C)O,nt,i,nt,nt,
CCc1ccccc1Nc1nc(N)nc(COC(=O)c2cccn2C)n1,0.01,i,nt,nt,
Cc1ccc(C(=O)Nc2nc(C(C)(C)C)cs2)s1,6.64*,i,i,i,CHO-K1 Tl ctr=18.3*;KCNQ1 sel pot=-4.7;KCNQ2 pot conf=-0.3;Kir2-1 sel=-17.8;KCNQ2 W236L pot=i
COc1ccc(NC(=O)c2ccc3nc(-c4ccccc4)c(-c4ccccc4)nc3c2)c(OC)c1,nt,i,nt,nt,
O=S(=O)(Nc1nc(-c2sccc2Cl)cs1)c1cc(Cl)ccc1Cl,18.8*,i,i,339.0%*,CHO-K1 Tl ctr=17.3*;KCNQ1 sel pot=-20.6;KCNQ2 pot conf=149.0*;Kir2-1 sel=-24.8;KCNQ2 W236L pot=i
CC(C)n1cc(NC(=O)c2cc(-c3ccccc3)on2)cn1,12.1*,i,i,214.0%*,CHO-K1 Tl ctr=13.7*;KCNQ1 sel pot=-11.2;KCNQ2 pot conf=11.2*;Kir2-1 sel=-15.2;KCNQ2 W236L pot=i
COc1ccccc1OCCCc1c(C)n[nH]c1C,5.85*,i,i,i,CHO-K1 Tl ctr=41.7*;KCNQ1 sel pot=-8.2;KCNQ2 pot conf=-6.1;Kir2-1 sel=-47.1;KCNQ2 W236L pot=i
COc1ccc(-c2cc(C(=O)N(C)Cc3cccc(OC)c3OC)c3ccccc3n2)cc1OC,nt,i,nt,nt,
Cc1ccc(S(=O)(=O)C2CS(=O)(=O)CC2O)cc1 (configuration not stated),0.88,i,nt,nt,
OC(COc1ccc2cc(Br)ccc2c1)CN1CCN(c2ccccn2)CC1 (configuration not stated),7.38*,i,i,i,CHO-K1 Tl ctr=-7.4;KCNQ1 sel pot=13.9*;KCNQ2 pot conf=-11.3;Kir2-1 sel=-11.0
O=C(NC(=S)NCc1ccccc1)c1ccc(Br)o1,13*,i,i,330.0%*,CHO-K1 Tl ctr=-11.2;KCNQ1 sel pot=-19.4;KCNQ2 pot conf=52.7*;Kir2-1 sel=-31.4;KCNQ2 W236L pot=i
CCOC(=O)c1c(C=O)c(C)n(Cc2ccc(C)cc2)c1C,nt,i,nt,nt,
COc1ccc(C(CNC(=O)C(=O)Nc2ccc3c(c2)OCCO3)N2CCN(C)CC2)cc1 (configuration not stated),0.8,i,nt,nt,
CNC[C@H](CC1CCCCC1)NC[C@H](Cc1ccccc1)NCCC12CC3CC(CC(C3)C1)C2,1.3,i,i,i,
SMILES,KCNQ2 pot,KCNQ2 inh,Kir21 confirm,HEK293 Tl flux,others
CCCN(CCC)C(=O)Cn1c(=O)c2sccc2n2c(=S)sc(-c3ccccc3)c12,nt,i,nt,nt,
CC(=O)C1=C(S(=O)(=O)c2ccc(C)cc2)CS(=O)(=O)C1,16.7*,i,i,72.5%*,CHO-K1 Tl ctr=-8.3;KCNQ1 sel pot=-4.5;KCNQ2 pot conf=76.7*;Kir2-1 sel=-41.1;KCNQ2 W236L pot=76.4%*
O=C(NC1CCSc2ccccc21)c1ccccc1Br (configuration not stated),nt,i,nt,nt,
COc1ccc(S(=O)(=O)N2CCc3cc(OC)c(OC)cc3C2)cc1,nt,i,nt,nt,
CCCCOC(=O)c1ccc(NC(=O)c2c(N)n(C)c(=O)[nH]c2=O)cc1,0.51,i,nt,nt,
N/C(=N\c1nc2ccccc2o1)NC(=O)c1ccccc1Br,nt,i,nt,nt,
CC(C)CC(=O)Nc1ccc(Nc2ccccc2)cc1,1.6,i,nt,nt,
O=c1c2cc(Br)ccc2nc(-c2cccc(C(F)(F)F)c2)n1O,27.7*,i,i,611.0%*,CHO-K1 Tl ctr=-11.5;KCNQ1 sel pot=-12.6;KCNQ2 pot conf=92.2*;Kir2-1 sel=13.8*;KCNQ2 W236L pot=i
CCOC(=O)c1ccc(CC(=O)c2ccc(O)cc2O)o1,nt,i,nt,nt,
CC(Oc1ccccc1)c1ccnn1S(=O)(=O)c1ccccc1 (configuration not stated),nt,i,52.0%*,i,
CCn1c(C(=O)N2CCCC(C(=O)O)C2)cc2sccc21 (configuration not stated),0.84,i,nt,nt,
O=C(C[n+]1ccccc1)N/N=C/c1cccs1,0.72,i,nt,nt,
CCOC(=O)NC(=O)c1cn(CCNCCO)c(=O)[nH]c1=O,0.5,i,nt,nt,
COc1ccc(/C=N/NC(N)=S)cc1OC(=O)c1cccc2ccccc12,nt,i,nt,nt,
O=C(NC(=S)N1CCc2ccccc21)c1ccc(Br)o1,9.81*,i,i,399.0%*,CHO-K1 Tl ctr=-8.6;KCNQ1 sel pot=47.9*;KCNQ2 pot conf=75.4*;Kir2-1 sel=-15.2;KCNQ2 W236L pot=i
Cc1ccc(CN2CCN(Cc3ccccc3C(F)(F)F)CC2)cc1,nt,i,nt,nt,
CCOc1ccccc1NC(=O)CCCNC(=O)c1ccc(Cl)cc1,nt,i,nt,nt,
CC(C(Sc1ccccc1N)c1ccccc1)[N+](=O)[O-] (configuration not stated),nt,i,52.0%*,i,
COc1ccc(C2SCC(=O)N2Cc2ccccc2)cc1 (configuration not stated),nt,i,nt,nt,
Cc1onc(-c2c(Cl)cccc2Cl)c1C(=O)N1CCOCC1,0.75,i,nt,nt,
CC1(C)C[C@H](O)[C@@]23C[C@@H](OC2=O)[C@]2(C)C(=CCC4[C@@]5(C)CC[C@H](O)C(C)(C)C5CC[C@]42C)[C@@H]3C1 (some centres not stated),0.73,i,nt,nt,
CN(CCCS(=O)(=O)[O-])c1ccc(/C=C/c2ccc3ccccc3[n+]2C)cc1,nt,i,nt,nt,
O=C(CSC(=S)N1CCCC1)NCC(=O)Nc1ccccc1Br,nt,i,nt,nt,
Cn1c(NCc2cc(Br)ccc2O)nc2ccccc21,0.81,i,nt,nt,
CCN1CCN(c2ccc(NC(=O)c3ccc4c(c3)[nH]c(=O)n4Cc3ccc(OC)cc3)cc2)CC1,0.99,i,nt,nt,
CCN(c1cccc(C)c1)S(=O)(=O)c1ccc2c(c1)NC(=O)CS2,nt,i,61.5%*,i,
COc1ccccc1-c1coc2c(CN3CCCC(C)C3)c(O)ccc2c1=O (configuration not stated),0.38,i,nt,nt,
CCn1c(CCNC(=O)c2ccc(C)cc2)nnc1SCc1ccc(Cl)c(Cl)c1,nt,i,nt,nt,

# High-throughput results deposited in PubChem BioAssay by Johns Hopkins Ion Channel Center.
